Efflux pump inh: antifungal efflux pump inhibition, Nile Red retention; S. cerevisiae Candida pump triplex; inhibition, % at 10 µM; 330,000 compounds, 0.44% hits; AID 485275;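 active means plate passing quality check with inhibition over a set limit, or well fluorescence over plate mean plus 4 SD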;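 further: Nile Red retained in pooled yeast measured as flow cytometry median fluorescence; 0% = buffer negative control and 100% = Enniatin B positive control; higher means more Nile Red kept so more efflux inhibition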
GRK2 aptamer HTS: human GRK2 inhibition via aptamer displacement; bead flow cytometry, FAM-aptamer displacement from GRK2; inhibition of aptamer binding, % at 10 µM; AID 488847; P25098; 330,000 compounds, 0.59% hits;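 active means inhibition of aptamer binding above 40%, roughly 3 SD of noise, on plates passing a quality check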;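 further: median bead fluorescence of bound FAM aptamer so fluorescent compounds give negative values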
ALR H2O2 inh: human ALR oxidase inhibition via reduced H2O2; purified ALR, DTT oxidation, H2O2 HRP-luminol luminescence; inhibition, % (concentration not given with the values); 290,000 compounds, 3.8% hits;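 active means mean replicate inhibition above about 79%, with every replicate also reaching it, limit read from the data; inconclusive means only one of the two criteria met; inactive means mean below limit and not every replicate reaching it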
HDAC3 inh: inhibitors of human histone deacetylase 3 | O15379 | recombinant HDAC3, fluorogenic peptide/trypsin coupled, fluorescence | inhibition, % at 8.3 µM | 320,000 compounds, 0.15% hits | AID 2718; in the data active means inhibition above about 26%, passing the limit was not always enough; inconclusive means no clear call, values can overlap the other calls
Rce1 inh: blocks yeast Ras-converting enzyme; Q03530; AID 2563; yeast membranes, quenched prenylated peptide cleavage fluorescence; 290,000 compounds, 0.27% hits; calls only;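 active means fall in fluorescence gain of 50% or more versus controls, with final raw signal at or below 3038400; inconclusive means same 50% fall but final raw signal above 3038400; inactive means fall in fluorescence gain under 50%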;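 further: plate controls were neutral control wells for no effect and wells lacking membranes for full effect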
Target sequence (Q03530 whole entry, looked up): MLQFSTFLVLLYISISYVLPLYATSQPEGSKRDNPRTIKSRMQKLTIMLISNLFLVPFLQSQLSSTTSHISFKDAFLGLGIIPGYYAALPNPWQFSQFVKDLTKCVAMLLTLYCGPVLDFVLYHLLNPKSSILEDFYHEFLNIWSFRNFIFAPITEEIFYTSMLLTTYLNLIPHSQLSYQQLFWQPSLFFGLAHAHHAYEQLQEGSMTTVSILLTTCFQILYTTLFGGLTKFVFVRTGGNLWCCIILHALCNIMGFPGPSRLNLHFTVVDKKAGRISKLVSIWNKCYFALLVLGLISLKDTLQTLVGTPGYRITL
Rtt109 HAT inh: inhibitors of Candida albicans Rtt109/Vps75 histone acetyltransferase | Q5AAJ8 | purified Rtt109/Vps75, ThioGlo CoA-SH fluorescence, 4 h | inhibition, % at 34.9 µM | 330,000 compounds, 0.16% hits | AID 540336;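 active means inhibition of at least 50% in every replicate; inconclusive means best replicate reaches 50% inhibition but some replicates fall short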
Target sequence (Q5AAJ8 whole entry, looked up): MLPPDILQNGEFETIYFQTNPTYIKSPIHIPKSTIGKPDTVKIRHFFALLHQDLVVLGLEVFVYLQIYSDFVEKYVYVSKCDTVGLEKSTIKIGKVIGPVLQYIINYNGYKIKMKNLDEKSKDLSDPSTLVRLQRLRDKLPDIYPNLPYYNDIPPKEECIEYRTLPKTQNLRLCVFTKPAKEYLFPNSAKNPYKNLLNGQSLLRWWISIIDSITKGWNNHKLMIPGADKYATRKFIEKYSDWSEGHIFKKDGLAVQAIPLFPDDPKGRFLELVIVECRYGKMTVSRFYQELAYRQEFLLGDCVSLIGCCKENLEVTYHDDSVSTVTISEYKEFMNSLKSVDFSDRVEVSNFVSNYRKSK
An asterisk follows results filed as active; i = inactive; ? = inconclusive; · = no result shown; + = active, no number. This is a sample that favours compounds with a hit; in the whole collection about 4.5% have one here.

SMILES | Efflux pump inh | GRK2 aptamer HTS | ALR H2O2 inh | HDAC3 inh | Rce1 inh | Rtt109 HAT inh
Cn1c(=O)[nH]c(=O)c2c1nc1n2CCCN1Cc1ccccc1 | 0 | 10 | 5 | -1 | i | ·
O=C(Nc1ccc2oc(-c3ccncc3)nc2c1)c1ccc2c(c1)OCCO2 | 0 | 1 | 1 | 0 | i | 57*
O=C(c1cn(-c2ccccc2)nc1-c1cccs1)N1CCOCC1 | 0 | 1 | 0 | -6 | i | 4
Cc1cccc(/C=C/C(=O)c2cc(Br)ccc(=O)c2O)c1 | 0 | 7 | 98* | 7 | i | 13
O=C(CSCc1ccc(Cl)cc1)Nc1nccs1 | 0 | 0 | -2 | 4 | i | 3
CCN1CCN(c2ccc(S(=O)(=O)N3CCOCC3)cc2NC(=O)C(C)Oc2ccc(Cl)cc2)CC1 (stereo not drawn) | 0 | 0 | -1 | · | i | 10
O=C(Nc1ccc(N2CCCC2)cc1)C(Cl)c1ccccc1 (stereo not drawn) | 0 | 0 | 98* | 4 | i | 13
Cc1cc(C)cc(C(=O)NCCCN2CCOCC2)c1 | 0 | 2 | -23 | -5 | i | -8
Cc1onc(-c2ccccc2)c1C(=O)NNC(=S)NC(=O)/C=C/c1ccccc1 | 0 | 0 | 76* | 6 | i | 13
Cc1ccc(NC(=O)CSc2nc(N)c(-c3ccccc3)c(=O)[nH]2)cc1Cl | 0 | 0 | 98* | 0 | i | 4
O=S(=O)(NC1CCCCC1Nc1ccccc1)c1ccccc1 (stereo not drawn) | 0 | 2 | 99* | -3 | i | -5
COc1ccc(-c2nnc(N)s2)cc1 | 0 | 1 | -6 | -2 | · | 7
CC(=O)NN1C(=O)/C(=C/c2ccc(C(C)C)cc2)SC1=S | 0 | 0 | 98* | 8 | i | 5
CC1=NN(c2ccccc2)C(=O)/C1=C\c1ccc(Br)s1 | 0 | 2 | 3 | -5 | + | 2
CCCNc1ncnc2c1cnn2C1CCCCO1 (stereo not drawn) | · | · | · | · | · | -4
C(=N\Nc1ccccn1)/c1ccc(N2CCOCC2)cc1 | 0 | 0 | 99* | -1 | i | -1
Cc1cc(O)c(CN(C)C)c2c1C(=O)/C(=C/c1ccco1)O2 | 0 | 5 | -10 | 16 | i | -10
CN(Cc1c(C(=O)N/N=C/c2ccc(O)cc2)nnn1-c1nonc1N)c1ccccc1 | 0 | 2 | 100* | 9 | i | 16
CC(=O)c1ccc2c(c1)N(CCCN1CCC(CCO)CC1)c1ccccc1S2 | 0 | 0 | 96* | -29 | · | 11
COc1cc(C2NC(=O)NC(C)=C2[N+](=O)[O-])cc(OC)c1OC (stereo not drawn) | 0 | 3 | 15 | 4 | i | -3
CCCC(C(=O)O)n1c(O)c(C=C2N=c3ccccc3=N2)sc1=S (stereo not drawn) | 0 | 2 | 89* | 7 | i | 19
CCc1ccc(S(=O)(=O)Nc2ccc(O)c3c(=O)cc(-c4ccccc4Cl)oc23)cc1 | 0 | 4 | 3 | 4 | i | -5
CCCN1C(=O)c2ccc(C(=O)Nc3ccccc3C(=O)O)cc2C1=O | 0 | 0 | 97* | 5 | i | -3
CCc1cccc(CC)c1NC(=O)CN1CCc2cc(OC)c(OC)cc2C1 | 0 | 1 | -13 | 5 | i | 0
Cc1cc(N2CCOCC2)nc2ccc(NC(=O)CCC(=O)N3CCN(c4cccc(C(F)(F)F)c4)CC3)cc12 | 0 | 0 | -21 | -6 | i | 24
SMILES | Efflux pump inh | GRK2 aptamer HTS | ALR H2O2 inh | HDAC3 inh | Rce1 inh | Rtt109 HAT inh
CC(CC(=O)N1CCc2ccccc21)n1cccn1 (stereo not drawn) | 0 | 1 | -12 | 1 | i | 6
O=C(CSc1nc2ccccc2o1)N/N=C/c1ccc(O)c(O)c1 | 0 | 2 | 88* | 1 | i | 30
CCOc1ccccc1Nc1ccc(C(=O)O)cc1N | 0 | 0 | 10 | 0 | i | -3
COc1ccc(C=NNC(=O)c2ccccc2NS(=O)(=O)c2cccs2)cc1O | 0 | 5 | 66 | 7 | · | 1
COc1cc(/C=N/NC(=O)CCN2CCN(Cc3ccccc3)CC2)cc(OC)c1OC | 0 | 1 | · | 2 | i | -1
C/C(=N\NC(=O)c1ccc(NS(=O)(=O)c2cccs2)cc1)c1ccccc1 | 0 | 0 | 51 | 14 | i | 0
O=C(O)CCn1c2c(c3ccccc31)CCCC2 | 0 | 4 | 99* | -1 | i | -4
Cc1cc(Nc2nc3ccccc3nc2Cl)n(-c2ccccc2)n1 | 0 | 2 | 96* | 3 | i | 2
CN1CCN(C(=S)NC(=O)c2ccccc2Cl)CC1 | 0 | 4 | 1 | · | + | -9
COc1ccccc1N(Cc1ccccc1)S(=O)(=O)c1cccc(C(=O)N2CCCCC2)c1 | 0 | 3 | -5 | -1 | · | 7
C=CCn1c(SCC(=O)c2ccc(O)c(O)c2)nnc1-c1ccc(OC)cc1 | 0 | 4 | 91* | -2 | · | 6
CC(OC(=O)/C=C/c1ccccc1)C(=O)N1CCc2ccccc21 (stereo not drawn) | 0 | 0 | 11 | 1 | i | 34
CC#CCN(CC#CC)S(=O)(=O)c1ccc(-n2cnnn2)c(OC)c1 | 0 | 2 | 0 | -1 | i | 54*
O=S(=O)(Nc1nc(-c2sccc2Cl)cs1)c1cc(Cl)ccc1Cl | 0 | 0 | 98* | 8 | i | 33
CCSc1cc(C)nc2c(-c3ccc(Cl)cc3)c(C)nn12 | 0 | 2 | 3 | -6 | i | -7
Cc1ccccc1OCCCC(=O)Nc1nccs1 | 0 | 0 | 94* | -2 | i | ·
O=C1CSC(c2ccccn2)N1c1ccccc1 (stereo not drawn) | 0 | 0 | 99* | 0 | i | -1
OCCCNC(=S)Nc1ccc(Nc2ccccc2)cc1 | 0 | 1 | 99* | -5 | i | 7
CN1C(=O)CSC1=S | 0 | 0 | -14 | -1 | i | 0
Cc1ccc(C(=O)CCNc2ccccc2)o1 | 0 | 0 | 97* | -1 | i | 1
Cc1ccsc1-c1n[nH]c(=S)n1CC(C)C | 0 | 6 | 94* | 0 | i | 3
CCN1CCCC1CNC(=O)c1cc(COc2ccc(C)c(C)c2)on1 (stereo not drawn) | 0 | 0 | 0 | -3 | i | 9
S=c1[nH]nc(-c2cnccn2)n1-c1ccccc1 | 0 | 3 | 39 | 18 | i | -7
CCOc1ccc(N2CC(C(=O)Nc3ccccc3C(=O)N3CCOCC3)CC2=O)cc1 (stereo not drawn) | 0 | 1 | -1 | 6 | i | -8
Cc1ccc(C)c(S(=O)(=O)N2CCCOC2CNC(=O)C(=O)NCc2ccccn2)c1 (stereo not drawn) | 0 | 3 | -5 | 0 | i | 8
